Pf growth 48h = Primary qHTS for delayed death inhibitors of the malarial parasite plastid, 48 hour incubation; P. falciparum luciferase growth in erythrocytes, 48 h; 5.9% of 310,000 active; Potency, µM (series often up to 28.7 µM), for inactives: at the highest dose activity change, negative = inhibition, hits mostly inhibitors; further: potency means the concentration at half of the fitted maximal effect; on the % scale 0 is the no-effect control and ±100 the full control effect
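Erythrocytes infected with P. falciparum carrying an integrated firefly luciferase reporter (2% hematocrit, 0.1% parasitemia final) were exposed to compounds in RPMI 1640 with 0.5% Albumax at 37 C, 5% CO2. Growth inhibition was scored as reduced luminescence.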
Cycloheximide cs = Cycloheximide Counterscreen for Small Molecule Inhibitors of Shiga Toxin. cell reporter, cycloheximide protein synthesis inhibition counterscreen. 12% of 300,000 active. max response, %; in the data active means max response mostly above about 13%, no sharp cut-off; inactive means mostly below about 14%; further: read at 38.3 µM for the half of the compounds with a filed dose; 0% is about no effect
Pf growth 96h = Primary qHTS for delayed death inhibitors of the malarial parasite plastid, 96 hour incubation; 6.9% of 320,000 active; P. falciparum luciferase reporter growth, 96 h; Potency, µM (top dose mostly 28.7 µM), inactives show top-dose activity change, negative = inhibition, actives largely listed as inhibitors; further: potency means the concentration at half of the fitted maximal effect; on the % scale 0 is the no-effect control and ±100 the full control effect
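Plates of compound plus infected erythrocytes (2% hematocrit, 0.05% parasitemia final) incubate 96 hours, 37 C, 5% CO2. Detection reagent added; reduced luminescence from the parasites' luciferase reporter flags inhibition.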
Shiga toxin inh = A qHTS for Small Molecule Inhibitors of Shiga Toxin; 9.2% of 290,000 active; Vero cells, Shiga toxin protein synthesis inhibition reporter; inhibition, % at 38.7 µM; in the data active means inhibition mostly above about 28%, no sharp cut-off; inactive means mostly below about 43%; further: 0% is about no effect
Marburg entry inh = qHTS for inhibitors of binding or entry into cells for Marburg Virus | Marburg virus pseudotyped entry inhibition, cell reporter | Potency, µM (series often up to 37.8 µM), without a hit: at the highest dose activity change, negative = inhibition, most hits filed as inhibitors | 1.8% of 300,000 active | AID 540276, 2011; calls by dose curve; tested in HEK293 cells; further: potency means the concentration at half of the fitted maximal effect; on the % scale 0 is the no-effect control and ±100 the full control effect
Lassa entry inh = qHTS for Inhibitors of binding or entry into cells for Lassa Virus; Potency, µM (highest dose often 37.9 µM), for inactives: at the top dose activity change, negative = inhibition, actives largely listed as inhibitors; Lassa virus pseudotype entry inhibition, cell reporter; 1.2% of 300,000 active; AID 540256, 2011; calls by dose curve; tested in HEK293 cells; further: potency means the concentration at half of the fitted maximal effect; on the % scale 0 is the no-effect control and ±100 the full control effect; nearly all actives have a fitted effect of over 50% in size
Starred values were filed as active, the others as inactive; [ ] = another dose, or the depositor's remark. Shown are actives, neighbours in structure and some others; about 19% of the full set was active somewhere. Unless noted, the call rests on the fitted dose curve; in most records, active means well fitted inhibition curve with a large enough effect; inconclusive means small, poorly fitted or top-dose-only effect, or another doubt; inactive means no such curve, though single readings can be large or run the other way.

How did CCC(C)c1ccccc1NC(=O)CN(C)CCOc1ccc(Cl)cc1 (configuration not stated) do in these assays?
Pf growth 48h: inconclusive; Cycloheximide cs: 2; Pf growth 96h: inconclusive; Shiga toxin inh: 22; Marburg entry inh: inconclusive; Lassa entry inh: inconclusive

Results for Cc1nnc(C)n1/N=C/c1ccc(-c2ccccc2Cl)o1 ?
Pf growth 48h: 17%; Cycloheximide cs: 0; Pf growth 96h: 4%; Shiga toxin inh: 2; Marburg entry inh: -1%[46.1 µM]; Lassa entry inh: 2%

How did COc1ccc(-c2nc(C)ncc2-c2csc(C)n2)c(O)c1 do in these assays?
Pf growth 48h: 4%; Cycloheximide cs: -2; Shiga toxin inh: -21; Marburg entry inh: 11%; Lassa entry inh: 15%

How did CCOC(=O)c1ccc(NC(=O)C(CC)CC)cc1 do in these assays?
Pf growth 48h: 75%; Cycloheximide cs: 30*; Shiga toxin inh: 71*; Marburg entry inh: 16%; Lassa entry inh: 23%

How did COc1ccc(CN2CCN(c3ncnc4scc(-c5ccc(F)cc5)c34)CC2)cc1 do in these assays?
Pf growth 48h: inconclusive; Cycloheximide cs: -4; Pf growth 96h: 9.3µM*; Shiga toxin inh: -3; Marburg entry inh: 13µM*; Lassa entry inh: inconclusive

How did CCCC(=O)Nc1cccc(-c2nc3ccccc3c(=O)o2)c1 do in these assays?
Pf growth 48h: 19%; Cycloheximide cs: -1; Pf growth 96h: 7%; Shiga toxin inh: -18; Marburg entry inh: inconclusive; Lassa entry inh: -12%[46.1 µM]

How did CCOc1ccc(Cl)cc1CSc1n[nH]c(C)n1 do in these assays?
Pf growth 48h: inconclusive; Cycloheximide cs: -1; Pf growth 96h: 64%; Shiga toxin inh: 1; Marburg entry inh: 0%[46.1 µM]; Lassa entry inh: -4%

What do the screens show for `Cc1c(CC(=O)NC(C)C)c(=O)oc2cc3c(cc12)CCC(C)(C)O3`?
Pf growth 48h: 12%; Cycloheximide cs: 35*; Pf growth 96h: 56%; Shiga toxin inh: 54*; Marburg entry inh: 11%[46.1 µM]; Lassa entry inh: -10%[46.1 µM]

What do the screens show for `O=C(Cn1cc(C(=O)C(F)(F)F)c2ccccc21)NCc1ccco1`?
Pf growth 48h: -10%; Cycloheximide cs: 47*; Pf growth 96h: inconclusive; Shiga toxin inh: 53; Marburg entry inh: inconclusive; Lassa entry inh: -2%

Results for CCC(=O)Nc1nc(-c2ccccc2)ns1 ?
Pf growth 48h: 328%; Cycloheximide cs: 32*; Pf growth 96h: 245%; Shiga toxin inh: 61*; Marburg entry inh: 9%; Lassa entry inh: -6%

How did Oc1ccccc1/C=N/Nc1cc(N2CCCC2)nc(N2CCCC2)n1 do in these assays?
Pf growth 48h: 2.1µM*; Cycloheximide cs: 12*; Pf growth 96h: 173%; Shiga toxin inh: 30; Marburg entry inh: 2.3µM*; Lassa entry inh: inconclusive

Results for Cc1c2c(n3c(nc4ccccc43)c1C#N)N(CCCN(C)C)CC2 ?
Pf growth 48h: -16%; Cycloheximide cs: 3; Pf growth 96h: 1%; Shiga toxin inh: -4; Marburg entry inh: inconclusive; Lassa entry inh: 13%

How did O=C(O/N=C(\c1ccccc1)c1ccccn1)c1cccc2ccccc12 do in these assays?
Pf growth 48h: 16%; Cycloheximide cs: 14*; Pf growth 96h: 9.3µM*; Shiga toxin inh: 12; Marburg entry inh: 12%; Lassa entry inh: 14%

Results for COCCNc1nc2c(c(=O)[nH]c(=O)n2C)n1CCCc1ccccc1 ?
Pf growth 48h: 0%; Cycloheximide cs: -2; Pf growth 96h: -10%; Marburg entry inh: 6%; Lassa entry inh: -1%

What do the screens show for `CN1CCN(c2ccccc2N)CC1`?
Pf growth 48h: 32%; Cycloheximide cs: 3; Pf growth 96h: 9%; Shiga toxin inh: 3; Marburg entry inh: 25%[46.1 µM]; Lassa entry inh: 3%

Results for Cc1cc(C)cc(C(=O)Nc2nnc(SCC(=O)N3CCCc4ccccc43)s2)c1 ?
Pf growth 48h: 15%; Cycloheximide cs: 2; Pf growth 96h: 10%; Shiga toxin inh: -4; Marburg entry inh: 18%; Lassa entry inh: 6%

How did Cc1c(NC(=O)COc2ccc(C(C)C)cc2)c(=O)n(-c2ccccc2)n1C do in these assays?
Pf growth 48h: 13%; Cycloheximide cs: 1; Pf growth 96h: 13µM*; Shiga toxin inh: -21; Marburg entry inh: inconclusive; Lassa entry inh: 4%

How did COc1cc(NC(=O)c2cc3c(s2)-c2ccccc2OC3)cc(OC)c1OC do in these assays?
Marburg entry inh: -29%[46.1 µM]

How did O=C(CN(Cc1ccco1)C(=O)c1ccccc1F)Nc1ccccc1C(F)(F)F do in these assays?
Pf growth 48h: -7%; Pf growth 96h: inconclusive

Results for COc1ccccc1C(CC(=O)c1ccccc1)CC(=O)c1ccccc1 ?
Pf growth 48h: inconclusive; Cycloheximide cs: 14; Pf growth 96h: 8%; Shiga toxin inh: -18; Marburg entry inh: inconclusive; Lassa entry inh: inconclusive

Results for O=C1[C@@H]2[C@@H]3C[C@@H]([C@H]4ON=C(c5ccc(Cl)cc5)[C@@H]34)[C@@H]2C(=O)N1C1CCCCC1 ?
Pf growth 48h: 25%; Cycloheximide cs: 7; Pf growth 96h: 10µM*; Shiga toxin inh: -6; Marburg entry inh: inconclusive; Lassa entry inh: -17%

How did Cc1cc(C)cc(NC(=S)NCCc2ccc(S(N)(=O)=O)cc2)c1 do in these assays?
Pf growth 48h: -8%; Cycloheximide cs: 1; Pf growth 96h: 1.7µM*; Shiga toxin inh: -9; Marburg entry inh: 7%[46.1 µM]; Lassa entry inh: -10%

What do the screens show for `CCC(CC)NC(=O)c1oc2ccccc2c1COc1ccccc1`?
Pf growth 48h: 6.6µM*; Cycloheximide cs: 8.4*; Pf growth 96h: 4.1µM*; Shiga toxin inh: 25; Marburg entry inh: inconclusive; Lassa entry inh: -23%

What do the screens show for `Cc1cccc(C)c1OCc1nc2c3cnn(-c4ccccc4F)c3ncn2n1`?
Marburg entry inh: inconclusive; Lassa entry inh: 27%[46.1 µM]

Results for CC(C)OC(=O)c1cccc2c1C(=O)c1ccccc1-2 ?
Pf growth 48h: 79%; Cycloheximide cs: 38*; Pf growth 96h: 70%; Shiga toxin inh: 74*; Marburg entry inh: inconclusive; Lassa entry inh: 26%[46.1 µM]

How did CC/C=C/C(=O)N1CC2(CC(c3cccc(NC(=O)c4ccccc4)c3)=NO2)C[C@@H]1C(N)=O (some centres not stated) do in these assays?
Pf growth 48h: -1%; Cycloheximide cs: -4; Pf growth 96h: inconclusive; Shiga toxin inh: -21; Marburg entry inh: 2%

Results for COc1cc(C2C(C(=O)OC(C)C)=C(C)Nc3[nH]c(=O)[nH]c(=O)c32)ccc1O (configuration not stated) ?
Pf growth 48h: 1%; Cycloheximide cs: 0; Pf growth 96h: -3%; Shiga toxin inh: 6; Marburg entry inh: 18%; Lassa entry inh: 10%

What do the screens show for `COc1ccc2c3c(cccc13)N(C)N=C2C`?
Pf growth 48h: 10µM*; Cycloheximide cs: 1; Pf growth 96h: 0%; Shiga toxin inh: -2; Marburg entry inh: 7%; Lassa entry inh: 1%

Assay outcomes as filed in PubChem.
